# PubChem BioAssay AID1259420 (Broad Institute, 2018)
# Hit rate of the full screen: of about 1,000 compounds, about 250 (25%) were called active. Not shown: some 31% with an inconclusive outcome. These entries were drawn from the full list. Measured potencies and affinities stand elsewhere. A number with no mark means an inactive call. The rule behind the calls is not given here. Numbered stars: 1 amine (or outer) side, 2 acyl side, 3 side chain; on linkers, the order of the positions; unused ones are H or OH. Bridge positions count the residues as written; N and C are the ends. Square brackets hold non-standard residues; d marks the D form. Side chains are listed from the residue outwards. Peptide text beside a SMILES is read from it. * marks the point of attachment. ξ: configuration not given here. Ethylenediamine = C(CN[*:2])N[*:1]; Heptanoyl(6-Me) = CC(C)CCCCC(=O)*; Hyp = O=C(O)[C@@H]1C[C@@H](O)CN1; Phg = N[C@H](C(=O)O)c1ccccc1; CO = O=C([*:1])[*:2]; ξDab = NCCC(N)C(=O)O; ξT = CC(O)C(N)C(=O)O; Bn = c1ccc(C*)cc1
# Assay: compound activity on host-cell Toxoplasma growth – dose response (AID 1259420);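 note: host cells were HeLa; final incubation lasted 72 hours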
# Conditions: Toxoplasma gondii growth in host cells, no IFN-gamma
compound,measurement,setting,value
O=S(=O)(c1ccc(F)cc1)N1C[C@@H]2N[C@H](C1)C2c1ccc(/C=C/c2ccccc2)cc1 (some centres not stated),max activity,at 19.5 µM unless noted,27.1%
CCCNC(=O)N1C[C@@H]2N[C@H](C1)C2c1ccc(-c2cccc(F)c2)cc1 (some centres not stated),max activity,at 19.5 µM unless noted,16.2% [at 21 µM]
C/C=C/c1ccc(C2[C@@H]3CN(S(=O)(=O)c4cccc(OC)c4)C[C@H]2N3)cc1 (some centres not stated),max activity,at 19.5 µM unless noted,-10.6% [at 0.16 µM]
Cc1cccc(-c2ccc(C3[C@@H]4CN(C(=O)Nc5ccc(F)cc5)C[C@H]3N4)cc2)c1 (some centres not stated),max activity,at 19.5 µM unless noted,30.6% [at 10 µM]
O=C(NC1CCCC1)N1CCCCN2[C@@H](CO)[C@H](c3ccc(-c4cccnc4)cc3)[C@@H]2C1,max activity,at 19.5 µM unless noted,11.1% [at 2.6 µM]
CC(C)CC#Cc1ccc([C@@H]2[C@@H](CO)N3CCCCN(C(=O)Nc4ccccc4)C[C@@H]23)cc1,max activity,at 19.5 µM unless noted,7.18% [at 2.6 µM]
O=C(c1cccc(F)c1)N1CCCCN2[C@H](C1)[C@@H](c1ccc(C#CC3(O)CCCC3)cc1)[C@@H]2CO,max activity,at 19.5 µM unless noted,13.2%
O=C(Nc1cccc(F)c1)N1CCCCN2[C@H](C1)[C@@H](c1ccc(C#Cc3cccnc3)cc1)[C@@H]2CO,max activity,at 0.3 µM,-7.31%
same,max activity,at 19.5 µM,-13.4%
O=C(Nc1cccc(F)c1)N1CCCCN2[C@H](CO)[C@@H](c3ccc(C#Cc4cccnc4)cc3)[C@@H]2C1,max activity,at 19.5 µM unless noted,5.46% [at 5 µM]
O=C(c1cccc(F)c1)N1CCCCN2[C@H](C1)[C@H](c1ccc(C#CC3(O)CCCC3)cc1)[C@@H]2CO,max activity,at 10 µM,-12.3%
same,max activity,at 21 µM,-8.26%
COCC#Cc1ccc([C@@H]2[C@H]3CN(C(=O)NC4CCCC4)CCCCN3[C@H]2CO)cc1,max activity,at 19.5 µM unless noted,30.5%
O=C(NC1CCCC1)N1CCCCN2[C@H](CO)[C@@H](c3ccc(-c4cccnc4)cc3)[C@H]2C1,max activity,at 19.5 µM unless noted,9.08% [at 0.038 µM]
CNc1ncc(CN(C)C(=O)c2csc(C)n2)cn1,max activity,at 19.5 µM unless noted,-6.03% [at 5 µM]
Cc1cnc(N2C[C@@H](c3ccccc3)[C@@]3(CCNC3=O)C2)nc1,max activity,at 19.5 µM unless noted,67.2%
CC1(C)C2CCC1(CS(=O)(=O)O)C(=O)/C2=C\c1ccc(/C=C2/C(=O)C3(CS(=O)(=O)O)CCC2C3(C)C)cc1,max activity,at 19.5 µM unless noted,5.44%
Fc1ccccc1-c1ccc(C2[C@H]3CNC[C@@H]2N3CC2CC2)cc1 (some centres not stated),max activity,at 19.5 µM unless noted,11.6%
CC(=O)O[C@H]1C[C@@H](OC(C)=O)C(C)(C)C2C[C@@H](OC(C)=O)[C@@]3(C)C4=CC(=O)O[C@@H](c5ccoc5)[C@]4(C)CCC3[C@]21C (some centres not stated),max activity,at 19.5 µM unless noted,-6.69% [at 0.16 µM]
O=C(C[C@@H]1CC[C@@H]2[C@H](COC[C@H](O)CN2C(=O)c2cc(Cl)cc(Cl)c2)O1)N1CCc2ccccc2C1,max activity,at 19.5 µM unless noted,9.95%
C/C=C/c1ccc(C2[C@@H]3CN(Cc4cccc(OC)c4)C[C@H]2N3)cc1 (some centres not stated),max activity,at 19.5 µM unless noted,25.8% [at 1.2 µM]
O=C(Nc1cccc(F)c1)N1CCCCN2[C@H](C1)[C@H](c1ccc(C#Cc3cccnc3)cc1)[C@@H]2CO,max activity,at 19.5 µM unless noted,-11.5% [at 21 µM]
O=C(Nc1cccc(F)c1)N1CCCCN2[C@@H](CO)[C@@H](c3ccc(C#Cc4cccnc4)cc3)[C@@H]2C1,max activity,at 19.5 µM unless noted,16.4% [at 0.6 µM]
CC(C)CCN1Cc2c(C(=O)Nc3cccc(F)c3)ncn2-c2ccccc2S1(=O)=O,max activity,at 19.5 µM unless noted,27% [at 10 µM]
COc1ccccc1NC(=O)N1CC(=O)N2[C@H](C1)[C@@H](c1ccc(C#CC(C)C)cc1)[C@@H]2CO,max activity,at 19.5 µM unless noted,-5.1% [at 5 µM]
O=C(c1ccc2c(c1)OCO2)N1CC[C@@H]2[C@H](CO)Nc3ccc(C#Cc4ccccc4)cc3[C@@H]21,max activity,at 19.5 µM unless noted,15.9%
N#Cc1ccc(-c2ccc([C@@H]3[C@H]4CNC[C@@H]3N4Cc3ccc4c(c3)OCO4)cc2)cc1,max activity,at 19.5 µM unless noted,27.3% [at 10 µM]
OC[C@@H]1Nc2ccc(C#Cc3ccc(F)cc3)cc2[C@@H]2[C@H]1CCN2Cc1ccc2c(c1)OCO2,max activity,at 19.5 µM unless noted,6.67% [at 1.2 µM]
COCCO[C@H]1CCN(Cc2c(C)noc2C)[C@H]1Cc1ccccc1,max activity,at 19.5 µM unless noted,-15.1% [at 10 µM]
NCCCC[C@@H]1NC(=O)[C@@H](Cc2c[nH]c3ccccc23)NC(=O)[C@H](c2ccccc2)NC(=O)[C@@H]2C[C@@H](OC(=O)NCCN)CN2C(=O)[C@H](Cc2ccccc2)NC(=O)[C@H](Cc2ccc(OCc3ccccc3)cc2)NC1=O (cyclo([Hyp]([CO-Ethylenediamine])[Phg][dW]KY(Bn)F)),max activity,at 19.5 µM unless noted,-6.82% [at 1.2 µM]
CCCCC[C@H](CC(=O)NO)C(=O)N[C@H](C(=O)N1CCC[C@H]1CO)C(C)C,max activity,at 19.5 µM unless noted,-4.64% [at 1.2 µM]
O=C(C[C@H]1CC[C@H]2[C@@H](COC[C@@H](O)CN2Cc2ccc(Oc3ccccc3)cc2)O1)N1CCN(c2ccccc2)CC1,max activity,at 19.5 µM unless noted,-8.77% [at 10 µM]
Nc1c(-c2nnc(-c3ccccc3)o2)sc2nc(-c3ccccc3)cc(-c3ccccc3)c12,max activity,at 19.5 µM unless noted,-6.07% [at 0.6 µM]
CCN(CC)CCOC(=O)C(c1ccccc1)C1CCCCC1 (configuration not stated),max activity,at 19.5 µM unless noted,16.1% [at 10 µM]
COc1ccc(Cc2nnc(NC(=O)CC(C)C)s2)cc1,max activity,at 19.5 µM unless noted,16.7% [at 10 µM]
COCC12CCCOC1CCN(S(=O)(=O)c1cn(C)cn1)C2 (configuration not stated),max activity,at 19.5 µM unless noted,-11.3% [at 2.6 µM]
CC(C)C#Cc1ccc([C@@H]2[C@@H](CO)N3C(=O)CN(S(=O)(=O)c4ccccc4)C[C@H]23)cc1,max activity,at 19.5 µM unless noted,8.39%
Cc1ccc(S(=O)(=O)N2CC[C@@H]3[C@H](CO)Nc4ccc(-c5cccc(C(=O)N(C)C)c5)cc4[C@@H]32)cc1,max activity,at 19.5 µM unless noted,15.5%
O=C(C[C@H]1CC[C@@H]2[C@H](COC[C@H](O)CN2C(=O)c2cc(Cl)cc(Cl)c2)O1)N1CCc2ccccc2C1,max activity,at 19.5 µM unless noted,6.12% [at 2.6 µM]
c1ccc(-c2ccc([C@H]3[C@H]4CNC[C@@H]3N4Cc3cc(-c4ccccc4)on3)cc2)cc1,max activity,at 19.5 µM unless noted,21.8% [at 21 µM]
COc1ccc(S(=O)(=O)N(C)C[C@H]2Oc3c(NC(=O)c4nc5ccccc5s4)cccc3C(=O)N([C@@H](C)CO)C[C@H]2C)cc1,max activity,at 19.5 µM unless noted,5.87% [at 5 µM]
Cc1ccc(S(=O)(=O)Nc2ccc3c(c2)C(=O)N([C@@H](C)CO)C[C@H](C)[C@H](CN(C)Cc2ccc(C(F)(F)F)cc2)O3)cc1,max activity,at 19.5 µM unless noted,18.3%
OC[C@@H]1[C@@H](c2ccc(-c3cccc(F)c3)cc2)[C@@H]2CN(Cc3cncnc3)CCCCN12,max activity,at 1.2 µM,-7.4%
same,max activity,at 19.5 µM,16.1%
Cc1ccc(CN2CC[C@H]3CO[C@@H](CNC(=O)C4CC4)[C@@H]3C2)cc1,max activity,at 19.5 µM unless noted,-26.4% [at 10 µM]
CC(C)CCCCC(=O)NC(CCN)C(=O)NC(C(=O)NC(CCN)C(=O)NC1CCNC(=O)C(C(C)O)NC(=O)C(CCN)NC(=O)C(CCN)NC(=O)[C@H](CC(C)C)NC(=O)[C@@H](CC(C)C)NC(=O)C(CCN)NC1=O)C(C)O (stereo partly drawn) ({Heptanoyl(6-Me)}-[ξDab][ξT][ξDab][ξDab][ξDab][dL]L[ξDab][ξDab][ξT]; lactam 4-C),max activity,at 19.5 µM unless noted,-5.41% [at 2.6 µM]
O=C(C1CCCCC1)N1[C@@H](CO)[C@@H]2c3ccccc3N(S(=O)(=O)c3ccccc3)C[C@@H]21,max activity,at 19.5 µM unless noted,7.57%
O=C(NC1CCCC1)N1[C@@H]2CNC[C@H]1C2c1ccc(-c2cccnc2)cc1 (some centres not stated),max activity,at 19.5 µM unless noted,-14.9% [at 10 µM]
CN(C)C(=O)c1cccc(-c2ccc3c(c2)[C@H]2[C@H](CCN2C(=O)Cc2ccccc2)[C@@H](CO)N3)c1,max activity,at 19.5 µM unless noted,-6.17% [at 10 µM]
CN(C)C(=O)c1cccc(-c2ccc3c(c2)[C@@H]2[C@@H](CCN2C(=O)Cc2ccccc2)[C@H](CO)N3)c1,max activity,at 19.5 µM unless noted,13.7% [at 21 µM]
O=C(Cc1cccnc1)N1CC(=O)N2[C@@H](CO)[C@H](c3ccc(C#CC4CCCCC4)cc3)[C@@H]2C1,max activity,at 19.5 µM unless noted,-4.29% [at 10 µM]
CC(C)NC(=O)N1CC(=O)N2[C@H](C1)[C@@H](c1ccc(/C=C/c3ccccc3)cc1)[C@@H]2CO,max activity,at 19.5 µM unless noted,11.9% [at 5 µM]
CN(C)C(=O)c1cc2c(nc1NCC1CC1)CCN(Cc1ccccn1)CC2,max activity,at 19.5 µM unless noted,-6.11% [at 10 µM]
CC(C)CN(C[C@@H](O)[C@H](Cc1ccccc1)NC(=O)O[C@H]1CO[C@H]2OCC[C@H]21)S(=O)(=O)c1ccc(N)cc1,max activity,at 19.5 µM unless noted,6.05% [at 1.2 µM]
O=C(C1CC1)N1C[C@@H]2N[C@H](C1)C2c1ccc(/C=C/c2ccccc2)cc1 (some centres not stated),max activity,at 19.5 µM unless noted,27.3%
COc1ccc(-c2ccc(C3[C@@H]4CN(C(=O)c5cnccn5)C[C@H]3N4)cc2)cc1 (some centres not stated),max activity,at 19.5 µM unless noted,19.9%
COc1ccccc1-c1ccc(C2[C@@H]3CN(C(=O)c4ccncc4)C[C@H]2N3)cc1 (some centres not stated),max activity,at 19.5 µM unless noted,-11% [at 5 µM]
Cc1csc([C@H]2C[C@H]3CCN(C(=O)c4cnccn4)C[C@@H]3O2)n1,max activity,at 19.5 µM unless noted,-12.1%
CC(C)CNC(=O)c1cc(-c2ccn(CC3CC3)n2)n2ccccc12,max activity,at 19.5 µM unless noted,21.6%
Cc1ccc(S(=O)(=O)N2CCC3(CC2)OC(C(=O)N(C)C)Cn2ccnc23)cc1 (configuration not stated),max activity,at 19.5 µM unless noted,-17%
CN(C)C(=O)CN1C[C@@H]2CCN(C(=O)Nc3ccccc3Cl)CC[C@H]2S1(=O)=O,max activity,at 19.5 µM unless noted,7.52% [at 2.6 µM]
O=C(NC1CCCC1)N1CC[C@H]2CN(Cc3cccc(Cl)c3)S(=O)(=O)[C@@H]2CC1,max activity,at 19.5 µM unless noted,-17.4%
